Bioassay records (PubChem BioAssay)
DAX1 inh-1: inhibitors of human orphan nuclear receptor DAX1 (NR0B1). P51843. HEK293 Gal4-DAX1 luciferase reporter, luminescence. inhibition, % at 6.75 µM. 340,000 tested, 0.99% active;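 active = inhibition above the mean over all tested compounds plus 3 SD, cut at about 4.2% in these data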;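 also: 0% = DAX1-transfected cells with DMSO and 100% = empty-vector control cells with DMSO; inhibition shows as a rise in luminescence from relieved DAX1 repression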
DAX1 inh-2: inhibitors of DAX1 repression of SF-1 activated StAR promoter; HEK293T StAR-luciferase reporter, SF-1/DAX-1 repression relief; inhibition, % at 6.8 µM; 370,000 tested, 1.1% active;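 active = inhibition above the mean over all tested compounds plus 3 SD, cut at about 3.6% in these data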;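 also: 0% = DAX-1 cells with DMSO and 100% = cells lacking DAX-1 with DMSO; higher inhibition means more luminescence from relief of DAX-1 repression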
hcDAF-12 act: H. contortus DAF-12 activation, primary screen. HEK293 hcDAF-12 lit1-tk-luc reporter, luminescence; 0% DMSO, 100% Δ7-dafachronic acid. activation, % at 6.8 µM. 370,000 tested, 1.4% active;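 active = activation above the mean of all tested compounds plus 3 SD, cut at about 5.5% in these data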;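 also: 100% = response to 3 µM Δ7-dafachronic acid high control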
ssDAF-12 act: S. stercoralis DAF-12 activation, primary screen. HEK293 ssDAF-12/GRIP1 lit1-tk-luc reporter, luminescence; % of 3 µM dafachronic acid response. activation, % at 6.8 µM. 370,000 tested, 1% active. AID 652126;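 active = activation above the mean over all tested compounds plus 3 SD, cut at about 0.9% in these data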;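 also: 0% = DMSO-only wells and 100% = 3 µM delta7-dafachronic acid wells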
hgDAF12 agonist: hgDAF-12 agonism, primary luciferase screen; HEK293 GAL4-hgDAF12 UAS-luciferase reporter, agonist luminescence; normalized to butyrate control; AID 687014; activation, % at 6.8 µM; 370,000 tested, 1.8% active;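 active = activation above a cutoff set at the mean of all screened compounds plus 3 SD, cut at about 10% in these data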;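 also: 0% = DMSO wells and 100% = sodium butyrate wells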
hgDAF12 ag: hgDAF-12 agonism, confirmation assay. shares compounds with hgDAF12 agonist. HEK293 GAL4-hgDAF12 luciferase reporter, agonist mode; percent of butyrate response. activation, % at 6.8 µM. 3,300 tested, 80% active. AID 743050;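 active = mean activation over triplicate wells above the hit cutoff derived from the earlier primary screen, cut at about 11% in these data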;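 also: 0% = DMSO low control and 100% = 2 mM sodium butyrate high control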
LXRb DAF12 ctr: counter-screen for DAF-12 agonists: agonists of human LXR-beta; 3,300 tested, under 10 active; HEK293 Gal4-LXR luciferase reporter, 24 h; activation, % at 6.8 µM; shares compounds with hgDAF12 agonist;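 active = mean activation of the triplicate above a set limit carried over from the primary screen, none filed active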
Target sequence (P55055 whole entry, looked up, the tested form may be a part): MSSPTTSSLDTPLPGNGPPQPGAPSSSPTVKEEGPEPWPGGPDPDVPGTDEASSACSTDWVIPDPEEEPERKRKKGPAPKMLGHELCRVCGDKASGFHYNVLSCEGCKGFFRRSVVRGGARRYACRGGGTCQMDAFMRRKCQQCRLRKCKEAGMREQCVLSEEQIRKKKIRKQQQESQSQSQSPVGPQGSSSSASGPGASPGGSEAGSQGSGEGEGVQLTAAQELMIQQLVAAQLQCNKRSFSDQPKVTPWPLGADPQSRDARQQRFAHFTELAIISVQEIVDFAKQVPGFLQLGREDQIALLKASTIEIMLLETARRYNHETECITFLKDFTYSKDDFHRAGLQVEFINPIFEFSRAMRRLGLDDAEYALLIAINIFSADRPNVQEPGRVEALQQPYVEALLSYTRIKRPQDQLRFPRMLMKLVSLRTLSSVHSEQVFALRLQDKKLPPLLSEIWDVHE
The depositor's hits bear a star; x = no result given. Rows were chosen to be rich in hits. Some 4.1% of all compounds tested hit in one or more screens of this group.

SMILES	DAX1 inh-1	DAX1 inh-2	hcDAF-12 act	ssDAF-12 act	hgDAF12 agonist	hgDAF12 ag	LXRb DAF12 ctr
CCc1nc(Nc2ccncc2)c2oc3ccccc3c2n1	1	0	1	-1	19*	8	0
Cc1ccc(-n2c(C)nn(CCOc3ccccc3)c2=O)cc1	1	3	2	-1	13*	9	0
CC(C)C(=O)Nc1ccc(-c2nnc(-c3ccccc3)o2)cc1	4	2	5	1	14*	17*	1
O=C(/C=C/[C@H]1O[C@@H](n2ccc(=O)[nH]c2=O)[C@H](O)[C@@H]1O)N1CCN(CCc2ccccc2)CC1	x	-1	-2	0	2	x	x
COc1ccc(CN2C[C@]3(C=C4CCCCC4n4c(=O)n(-c5ccccc5)c(=O)n43)N=C2NC(=O)c2ccccc2)c(OC)c1 (stereo partly drawn)	x	-1	-1	-1	-6	x	x
O=C(Nc1ccc(F)cc1)OCCN1C(=O)CCC12CCC(c1ccc(Cl)cc1)CC2 (stereo not drawn)	x	0	-1	-1	3	x	x
CCn1cc(C(=O)O)c(=O)c2cnc(N3CCN(C(=S)Nc4ccccc4)CC3)nc21	3	0	0	-2	0	x	x
O=C(c1ccc(-c2ccc(Cl)cc2Cl)o1)N1CCOCC1	4.4*	3	0	-1	18*	12*	0
O=C(N/N=C/c1c[nH]c2ccc(Br)cc12)C1CC1	0	0	-1	-1	0	x	x
COC(=O)c1ccc(/C=C(\C#N)c2ccccn2)cc1	5.0*	3	3	1.5*	15*	14*	1
CCCCCCCCN1C(=O)[C@@H](CC(=O)N2CCC(c3ccccc3)CC2)C[C@@]2(C(=O)OC)C1=C[C@H](C(C)C)O[C@@H]2C1CC1	x	1	0	-1	-4	x	x
CC(C)C[C@H](NC(C)(C)C(=O)NC1CCCCC1)C(=O)NCCc1c[nH]c2ccccc12	x	x	0	-1	6	x	x
Cc1ccc(Nc2cc(C)c3c(O)cccc3n2)cc1C	1	1	4	0	15*	15*	1
CC(=O)c1ccc(N/C=C\C(=O)c2ccc(C)cc2)cc1	2	2	3	2.0*	18*	20*	1
CC1CCN(C(=O)CCc2nnc(-c3ccccc3)o2)CC1	0	1	1	0	14*	11*	0
CCC(C)(C)C1CCC(=NNc2nc3ccccc3[nH]2)CC1 (stereo not drawn)	1	1	-1	-1	8	x	x
CCc1nc2c(OCc3ccc(C(F)(F)F)cc3)cccn2c1N(C)C(=O)c1ccc(C)cc1	x	-1	-2	-2	0	x	x
Cc1ccc(OCc2ccc(Br)cc2)c([N+](=O)[O-])n1	x	4.0*	4	1	18*	14*	1
COc1ccc(C(=O)N2CCCC(c3cc(C(=O)NCc4ccc(F)cc4)no3)C2)cc1 (stereo not drawn)	x	-1	-2	-2	0	x	x
O=C(Nc1cnc2ccccc2c1)C1COc2ccccc2O1 (stereo not drawn)	2	2	3	0	14*	8	1
O=C(CNC(=O)c1cccs1)c1ccc(Cl)cc1	1	2	5	1	15*	17*	1
O=C(Nc1ccccc1Cl)c1cc(C2CCCCN2C(=O)c2ccccc2)on1 (stereo not drawn)	x	-3	-3	-2	-3	x	x
Fc1ccc(N=C2NN=C(c3cc(F)ccc3F)CS2)cc1	1	2	5	0	16*	11*	0
COc1ccc2oc(-c3ccco3)cc(=O)c2c1	1	4.5*	3	0	19*	14*	1
Brc1ccccc1C1CC(c2ccccc2)=Nc2ccccc2N1 (stereo not drawn)	2	1	4	0	14*	9	0
SMILES	DAX1 inh-1	DAX1 inh-2	hcDAF-12 act	ssDAF-12 act	hgDAF12 agonist	hgDAF12 ag	LXRb DAF12 ctr
CCCCOCCCNC(=O)C[C@H]1C(=O)N(CCCOC)C2=CCCCC[C@]21C(=O)OC	x	0	1	0	0	x	x
N/C(=N\OC(=O)COc1ccc(Cl)cc1Br)c1ccncc1	2	3	5	1.3*	16*	19*	1
Cc1nc2ccc(S(=O)(=O)NCC(=O)NCc3ccccc3C)cc2s1	x	-1	-1	-1	0	x	x
CC(=O)Nc1ccc(NC(=S)NC(=O)C2CC2)cc1	0	2	2	0	1	x	x
CC1CCN(C(=S)NCCc2ccccc2)CC1	1	2	3	0	14*	11*	1
COc1ccc(S[C@]2(C(=O)NCCCN(C)C)CC(=O)N[C@@H]2c2ccc(OC)cc2)cc1	x	0	1	-1	-1	x	x
O=C(O)c1ccc(N=NN2CCCCC2)cc1	x	3	1	0	14*	12*	1
Cc1ccc(-c2cc(C(=O)NN=Cc3cccc(OCc4ccccc4)c3)[nH]n2)cc1C	x	0	-3	-1	2	x	x
O=C1/C(=C/c2ccc(O)cc2)COc2ccccc21	1	1	2	-1	15*	12*	1
Cc1nc(Nc2ccncc2)c2oc3ccccc3c2n1	0	0	0	-1	4	x	x
COc1ccc(CN[C@@H]2CC[C@@]34CCCN3C(=O)CCC[C@H]4C2)cc1	x	x	-2	-1	1	x	x
COCO[C@@H]1CC(CO)=C[C@H]2OCO[C@H]21	x	x	0	-1	-4	x	x
CC1=NN(C(=O)c2ccc(C)o2)C(O)(c2ccccc2)C1 (stereo not drawn)	2	3.9*	4	0	17*	-1	0
CCc1ccc(NC(=O)Nc2cccc(OC)c2)cc1	1	2	0	-1	18*	15*	0
COc1ccc2nc(NC(=O)c3cccnc3SC)sc2c1	0	2	4	-1	17*	14*	0
Oc1ccc2ccccc2c1C=Nn1c(-c2n[nH]c3c2CCC3)n[nH]c1=S	x	-1	0	0	6	x	x
COc1ccc(-c2cc(=O)c3cc(O)ccc3o2)cc1	5.2*	3	5	1	24*	17*	1
COCCCNC(=O)c1ccc2c(c1)NC(=O)C(C)(C)O2	x	1	-3	0	-2	x	x
CC(C)C[C@@H]1CC2=C(C(=O)OC(C)(C)O2)[C@H](c2ccc(Cl)cc2)O1	x	-2	-2	-1	-2	x	x
Clc1c(CSc2nc3ccccc3o2)nc2sccn12	3	4.1*	5	1	24*	20*	1
O=[N+]([O-])c1ccc(OCCCN2CCC(C(O)(c3ccccc3)c3ccccc3)CC2)c(Cl)c1	x	1	-2	-2	-1	x	x
CC(=O)Nc1ccc(C(=O)OCc2ccc(F)cc2Cl)cc1	-1	0	1	-2	24*	-1	0
CCN(CC)c1ccc(C=Nn2c(-c3ccc(F)cc3)n[nH]c2=S)c(O)c1	x	-1	-1	-1	-1	x	x
